Experimental data as given in PubChem BioAssay.
Activity calls are given as the source filed them.

Experiments:
Albumin (Bos taurus) = Albumin (Bos taurus) (UniProt P02769); assay: compounds binding labelled BSA control protein – biochemical, small-molecule microarray, Alexa647 label, 635/667 nm fluorescence, artefact control for SMM control protein annotation, profiling panel (AID 1118); settings: BSA-A647 binding, fluorescence 635 nm, higher = more signal;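 also: score merges 667 nm emission intensity and signal-to-noise per printed compound spot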
[1] = probe aXIP binding to arrayed compounds – biochemical, NeuroSMM set, 635/667 nm fluorescence, primary screen (AID 1119); settings: small-molecule microarray, higher = more signal, called active from +8 up or from −8 down;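 also: probe is the protein aXip251-270 applied at 1 µg/mL to compound-printed slides; binding of probe to printed compounds measured as 667 nm fluorescence plus signal to noise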
[2] = probe aNOTCH3 binding on compound microarray – biochemical, small-molecule microarray, 635/667 nm fluorescence, primary screen (AID 1120); settings: higher = more signal;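 also: probe is a biotin-tagged antibody raised against NOTCH3 rather than NOTCH3 protein; score merges spot fluorescence near 667 nm with spot signal to noise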
[3] = probe aNOTCH2 binding on compound microarray – biochemical, small-molecule microarray, 635/667 nm fluorescence, primary screen (AID 1121); settings: higher = more signal;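 also: score merges feature fluorescence read at 667 nm with its signal to noise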
[4] = target: Carbonic anhydrase 2 (Homo sapiens) (UniProt P00918); assay: compounds binding carbonic anhydrase 2 – biochemical, small-molecule microarray, Alexa647-labelled CAII, profiling panel (AID 1122); settings: CAII-A647 binding fluorescence, higher = more signal
[5] = COS7 lysate on small-molecule microarray, probe aHis, 635 nm (AID 1123); settings: COS7 cell lysate, fluorescence, higher = more signal;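 also: z-score combines 667nm fluorescence intensity with signal-to-noise per printed compound spot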
[6] = probe aLAP1 signal on lysate-treated microarray – cell lysate, small-molecule microarray, COS7 lysate, primary screen (AID 1124); settings: probe aLAP1, fluorescence, higher = more signal;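 also: lysate comes from COS7 cells expressing LAP1 and is applied at 0.3 µg/mL; score merges spot fluorescence near 667 nm with signal-to-noise over triplicate slides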
Sam68 (KHDRBS1) = assay: compounds binding KHDRBS1 protein – biochemical, small-molecule microarray, 635 nm fluorescence, primary screen (AID 1125); settings: higher = more signal;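 also: score merges 667 nm channel intensity with signal to noise over triplicate slides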
[7] = tested on: Chordin-like protein 2 (CHRDL2); assay: compounds binding chordin-like 2 – biochemical, small-molecule microarray, 635 nm fluorescence, primary screen (AID 1126); settings: fluorescence 635 nm, higher = more signal;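 also: printed compound slides probed with Chrdl2 protein at 4 µg/mL for 1 h at 4 C; score merges 667 nm emission intensity with signal to noise over three replicate slides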
[8] = target: Concanavalin-A (Canavalia ensiformis) (UniProt P02866); assay: compounds binding concanavalin A lectin – biochemical, small-molecule microarray, Alexa647 label, 635 nm, artefact control for SMM control protein annotation, primary screen (AID 1127); settings: ConA-A647 binding fluorescence, higher = more signal;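 also: z combines 667 nm emission intensity with signal-to-noise across three replicate slides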
[9] = compounds binding Alexa647 anti-His antibody – biochemical, small-molecule microarray, 635 nm fluorescence, artefact control for SMM control protein annotation, primary screen (AID 1128); settings: higher = more signal;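 also: score merges feature fluorescence with signal-to-noise for each printed compound spot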
[10] = tested on: Human papillomavirus type 1a E7 protein (residues 1-88); assay: HPV1a E7 small-molecule binders, primary screen, biochemical, small-molecule microarray, residues 1-88, 635 nm (AID 1129); settings: small-molecule microarray binding, fluorescence 635 nm; higher = more signal
[11] = target: Focal adhesion kinase 1 (Homo sapiens) (UniProt Q05397); assay: PTK2 protein binding on printed compound slides – biochemical, small-molecule microarray, 635/667 nm fluorescence, BSA, DTT, primary screen (AID 1130); settings: 635 nm fluorescence, higher = more signal;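 also: composite of spot emission at 667 nm and signal to noise over triplicate slides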
[12] = tested on: Fibrinogen (Alexa647-labelled); assay: Alexa647-fibrinogen binding to printed small molecules – biochemical, small-molecule microarray, 635/667 nm fluorescence, artefact control for SMM control-protein annotation, profiling panel (AID 1131); settings: fibrinogen-A647 binding fluorescence, higher = more signal;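 also: z-score merges 667 nm fluorescence with per-spot signal-to-noise over triplicate slides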
[13] = target: Follistatin (Homo sapiens) (UniProt P19883); assay: FST protein binding to printed compounds – biochemical, small-molecule microarray, 635/667 nm fluorescence, primary screen (AID 1132); settings: 635 nm fluorescence, higher = more signal
[14] = target: Fibroblast growth factor 2 (Homo sapiens) (UniProt P09038); assay: basic fibroblast growth factor binding to printed compounds – biochemical, small-molecule microarray, 635/667 nm fluorescence, primary screen (AID 1133); settings: FGF2, fluorescence 635/667, higher = more signal
[15] = JC-1 mitochondrial potential readout, lung cancer cells – cell-based, A549, JC-1 fluorescence, basal, 24 h, 100 nL, profiling panel (AID 1138); settings: higher = more signal;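 also: A549 lung adenocarcinoma cells under basal conditions with no added stimulus; test concentration not given here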
Lefty1 = Lefty1 protein binding to printed compounds – biochemical, small-molecule microarray, 635/667 nm fluorescence, primary screen (AID 1139); settings: fluorescence 635/667, higher = more signal
[16] = tested on: wheat germ agglutinin (Triticum aestivum), Alexa647-labelled; assay: Alexa647-WGA lectin binding to printed small molecules – biochemical, small-molecule microarray, 635/667 nm fluorescence, artefact control for SMM control-protein annotation, profiling panel (AID 1140); settings: WGA-A647 binding, 635 nm fluorescence, higher = more signal;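 also: score merges 667 nm feature emission with signal to noise over triplicate slides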
[17] = target: Luciferin 4-monooxygenase (Photinus pyralis) (UniProt P08659); assay: inhibition of purified Photinus pyralis luciferase – biochemical, luminescence, purified enzyme, 2006 set, primary screen (AID 1141); settings: purified firefly luciferase, SteadyGlo luminescence, 30 min; higher = more signal, called active from +8 up or from −8 down;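 also: cell-free assay with purified firefly luciferase at 100 ng per well in PBS; test concentration not given here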
Chain of Luciferin 4-monooxygenase (Photinus pyralis) (P08659 whole entry, looked up): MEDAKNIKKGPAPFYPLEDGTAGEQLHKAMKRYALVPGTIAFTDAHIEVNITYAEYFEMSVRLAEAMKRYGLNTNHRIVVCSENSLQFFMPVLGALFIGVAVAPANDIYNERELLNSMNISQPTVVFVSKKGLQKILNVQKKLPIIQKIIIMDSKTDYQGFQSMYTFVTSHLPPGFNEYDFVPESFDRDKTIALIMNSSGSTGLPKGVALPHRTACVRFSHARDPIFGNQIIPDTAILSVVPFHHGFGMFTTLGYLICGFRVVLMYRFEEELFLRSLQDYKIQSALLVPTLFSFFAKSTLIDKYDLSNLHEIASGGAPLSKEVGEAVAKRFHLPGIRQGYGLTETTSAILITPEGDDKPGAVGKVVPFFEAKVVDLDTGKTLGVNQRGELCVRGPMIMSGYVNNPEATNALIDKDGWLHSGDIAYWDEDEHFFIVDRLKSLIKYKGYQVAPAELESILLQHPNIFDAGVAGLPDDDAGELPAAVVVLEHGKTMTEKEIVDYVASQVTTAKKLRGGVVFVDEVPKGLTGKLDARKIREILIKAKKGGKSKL

Chain of Focal adhesion kinase 1 (Homo sapiens) (Q05397 whole entry, looked up): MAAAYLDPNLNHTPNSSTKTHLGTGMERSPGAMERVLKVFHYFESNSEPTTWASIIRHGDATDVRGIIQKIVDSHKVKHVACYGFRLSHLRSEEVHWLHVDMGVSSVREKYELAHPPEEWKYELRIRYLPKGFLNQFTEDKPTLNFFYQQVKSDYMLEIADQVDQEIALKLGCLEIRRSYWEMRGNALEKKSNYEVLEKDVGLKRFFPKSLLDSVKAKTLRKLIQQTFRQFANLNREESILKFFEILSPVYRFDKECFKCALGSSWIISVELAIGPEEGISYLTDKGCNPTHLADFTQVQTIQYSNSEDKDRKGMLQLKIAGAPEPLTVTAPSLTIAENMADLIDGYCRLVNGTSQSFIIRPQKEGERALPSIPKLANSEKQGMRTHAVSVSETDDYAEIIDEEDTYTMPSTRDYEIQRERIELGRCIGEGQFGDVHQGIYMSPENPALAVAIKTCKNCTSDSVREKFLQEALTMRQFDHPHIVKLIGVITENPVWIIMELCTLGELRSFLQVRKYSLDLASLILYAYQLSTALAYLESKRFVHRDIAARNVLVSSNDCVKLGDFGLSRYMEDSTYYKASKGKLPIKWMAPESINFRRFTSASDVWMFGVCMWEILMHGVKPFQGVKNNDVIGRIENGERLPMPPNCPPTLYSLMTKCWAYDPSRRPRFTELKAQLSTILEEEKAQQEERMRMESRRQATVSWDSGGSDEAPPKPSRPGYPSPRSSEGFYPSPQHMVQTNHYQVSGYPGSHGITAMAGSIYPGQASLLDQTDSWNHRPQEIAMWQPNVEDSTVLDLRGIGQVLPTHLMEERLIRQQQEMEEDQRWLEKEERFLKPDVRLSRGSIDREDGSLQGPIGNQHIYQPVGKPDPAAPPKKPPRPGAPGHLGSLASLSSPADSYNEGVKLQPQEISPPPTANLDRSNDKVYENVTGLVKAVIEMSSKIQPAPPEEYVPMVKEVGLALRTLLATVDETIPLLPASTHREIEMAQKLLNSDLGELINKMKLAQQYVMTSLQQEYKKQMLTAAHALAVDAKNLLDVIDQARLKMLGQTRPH
Chain of Follistatin (Homo sapiens) (P19883 whole entry, looked up): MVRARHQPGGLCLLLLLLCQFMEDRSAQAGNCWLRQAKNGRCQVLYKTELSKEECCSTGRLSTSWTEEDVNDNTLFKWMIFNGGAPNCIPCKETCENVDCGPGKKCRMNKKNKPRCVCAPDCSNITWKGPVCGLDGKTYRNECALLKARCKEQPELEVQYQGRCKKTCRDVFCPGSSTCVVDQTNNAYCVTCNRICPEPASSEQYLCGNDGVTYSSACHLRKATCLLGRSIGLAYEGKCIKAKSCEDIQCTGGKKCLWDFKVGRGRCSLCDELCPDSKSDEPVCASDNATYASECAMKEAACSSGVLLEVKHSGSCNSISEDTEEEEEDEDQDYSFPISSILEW
Chain of Albumin (Bos taurus) (P02769 whole entry, looked up): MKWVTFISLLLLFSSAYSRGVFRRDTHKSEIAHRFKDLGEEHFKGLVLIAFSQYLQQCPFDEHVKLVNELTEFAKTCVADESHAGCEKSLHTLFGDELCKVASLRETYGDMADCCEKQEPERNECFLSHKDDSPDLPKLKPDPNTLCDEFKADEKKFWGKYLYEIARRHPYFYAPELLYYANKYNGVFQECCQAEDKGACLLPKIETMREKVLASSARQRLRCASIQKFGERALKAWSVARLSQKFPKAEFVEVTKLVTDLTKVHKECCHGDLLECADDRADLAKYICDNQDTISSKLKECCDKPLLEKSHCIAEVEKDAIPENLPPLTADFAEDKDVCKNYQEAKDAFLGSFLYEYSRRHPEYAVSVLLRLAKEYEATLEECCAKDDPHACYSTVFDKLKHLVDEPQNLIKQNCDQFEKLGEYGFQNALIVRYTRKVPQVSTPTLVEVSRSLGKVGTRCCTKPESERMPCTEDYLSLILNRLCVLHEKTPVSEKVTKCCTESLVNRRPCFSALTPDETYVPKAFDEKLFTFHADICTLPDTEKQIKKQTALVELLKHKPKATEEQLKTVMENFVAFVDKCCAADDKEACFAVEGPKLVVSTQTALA
Chain of Fibroblast growth factor 2 (Homo sapiens) (P09038 whole entry, looked up): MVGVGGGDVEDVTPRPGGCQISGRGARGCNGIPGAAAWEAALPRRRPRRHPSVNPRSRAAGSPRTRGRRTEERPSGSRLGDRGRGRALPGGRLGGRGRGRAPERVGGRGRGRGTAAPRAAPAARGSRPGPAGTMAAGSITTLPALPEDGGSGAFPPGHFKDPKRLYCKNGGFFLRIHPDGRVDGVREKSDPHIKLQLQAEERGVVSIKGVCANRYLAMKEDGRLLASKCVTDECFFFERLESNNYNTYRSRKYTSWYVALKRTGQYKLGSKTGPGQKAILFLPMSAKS
Chain of Concanavalin-A (Canavalia ensiformis) (P02866 whole entry, looked up): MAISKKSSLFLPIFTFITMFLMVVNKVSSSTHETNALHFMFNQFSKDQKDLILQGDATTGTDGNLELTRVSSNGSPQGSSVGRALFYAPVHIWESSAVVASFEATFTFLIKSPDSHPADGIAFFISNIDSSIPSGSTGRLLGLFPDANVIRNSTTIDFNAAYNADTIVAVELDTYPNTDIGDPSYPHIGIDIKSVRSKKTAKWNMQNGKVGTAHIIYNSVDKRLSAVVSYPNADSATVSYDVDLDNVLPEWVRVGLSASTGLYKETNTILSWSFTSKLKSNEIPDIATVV

SMILES | composite z-score (Albumin (Bos taurus)) | composite Z-score [1] | composite z-score [2] | composite z-score [3] | composite z-score [4] | composite z-score [5] | composite z-score [6] | composite z-score (Sam68 (KHDRBS1)) | composite z-score [7] | composite z-score [8] | composite z-score [9] | composite z-score [10] | composite z-score [11] | composite z-score [12] | composite z-score [13] | composite z-score [14] | z-score [15] | composite z-score (Lefty1) | composite z-score [16] | z-score [17]
CCOC(=O)C1=CC[C@@H](c2ccccc2)N(S(=O)(=O)c2ccc(C)cc2)[C@H]1c1ccccc1C | 0.767 | -0.663 (inactive) | 0.183 | 0.103 | 0.743 | 0.838 | 0.201 | 0.841 | -0.0352 | 0.705 | 0.109 | 0.893 | 0.0769 | 0.394 | 0.74 | 0.545 | 1.86 | 0.384 | 0.406 | 2.49 (inactive)
Cc1ccc(S[C@]2(C(=O)NC3CC3)CC(=O)N(Cc3ccccc3)[C@@H]2c2ccc(CO)cc2I)cc1 | 0.596 | -0.35 (inactive) | -0.209 | 0.0012 | 0.742 | 2.25 | 0.337 | 0.0282 | -0.682 | -0.391 | -0.744 | -0.0095 | -0.557 | -0.394 | -0.868 | -0.131 | 2.49 | -1.86 | -0.567 | -1.42 (inactive)
O=C1C2C=CC(C(O)CCc3ccccc3)N(Nc3ccccc3F)C2C(=O)N1c1ccccc1 (stereo not given) | 0.955 | -0.585 (inactive) | 0.331 | -0.0677 | 0.755 | 2.69 | 0.185 | 1.22 | -0.47 | 0.893 | 1.49 | 1.14 | 1.01 | 0.434 | 1.25 | -0.449 | 0.00533 | 0.0364 | 0.548 | 1.48 (inactive)
COC(=O)C(CC#Cc1ccc2c(c1)[C@]1(C(=O)N2)[C@H](c2ccc(OCCO)cc2)N2[C@H](c3ccccc3)[C@H](c3ccccc3)OC(=O)[C@H]2[C@@H]1C(=O)N1CCc2cc(OC)c(OC)cc2C1)C(=O)OC | 0.863 | -0.527 (inactive) | 0.407 | -0.0326 | 0.542 | 2.04 | 0.397 | 1.31 | 0.547 | 1.15 | 0.857 | 1.2 | 0.343 | 1 | 1.41 | 1.57 | -1.26 | 1.36 | 0.423 | -0.465 (inactive)
CC1CC/C=C\[C@H]2OC34C=CCN(C(C)(C)C)C(=O)[C@H]3N(CCO)C(=O)[C@@H]4C2C(=O)O1 (stereo not given in full) | 0.922 | 0.108 (inactive) | -0.341 | -0.148 | 0.917 | 1.08 | 1.41 | -0.719 | -1.31 | -2.33 | -0.931 | -0.585 | -0.0131 | -0.671 | -0.352 | -0.845 | -0.315 | -0.991 | 0.119 | 0.864 (inactive)
COc1ccccc1CN1C(=O)c2ccccc2[C@@H](C(=O)NC2CC2)[C@@H]1c1ccc(CO)cc1 | -1.07 | 0.0824 (inactive) | 0.0522 | -0.0449 | 0.602 | 1.05 | 0.849 | 1.31 | 0.837 | 1.14 | 2.77 | 1.23 | 0.344 | 0.725 | 1.42 | 1.66 | 1.76 | 1.5 | 0.85 | -0.659 (inactive)
CC1(C)[C@@H]2CC(C(O)C3C=CC4C(=O)N(c5ccccc5)C(=O)C4N3Nc3ccc([N+](=O)[O-])cc3)=C[C@H]1C2 (stereo not given in full) | 0.973 | 0.131 (inactive) | 0.101 | -0.106 | 0.425 | 2.8 | 0.0175 | 1.33 | 0.649 | 1.17 | 1.11 | 1.27 | 0.368 | 1.04 | 1.16 | 0.488 | -1.25 | 0.619 | 0.728 | 0.285 (inactive)
CC(C)[Si]1(C(C)C)O[C@@H](c2ccccc2)c2cc(-c3ccc(-c4ccc(Cl)c(Cl)c4)o3)nc(-c3ccccc3)c21 | 0.473 | -0.0194 (inactive) | -0.0918 | -0.133 | 0.233 | 0.308 | 0.0588 | 0.278 | -0.432 | 0.989 | 2.46 | 0.361 | -0.289 | 0.291 | -0.139 | 0.0622 | -0.133 | -0.0995 | 0.533 | -0.266 (inactive)
COCCCNC(=O)[C@@]1(C)c2ccccc2C(=O)N(C(C)C)[C@H]1c1ccc(CO)cc1 | -0.106 | 0.466 (inactive) | 0.0001 | 0.0023 | 0.693 | 0.75 | 0.0526 | 1.16 | 1.08 | 0.67 | 1.42 | 1.14 | 0.624 | 0.648 | 1.16 | 0.802 | 0.168 | 0.499 | 0.342 | -0.336 (inactive)
COc1cccc(-c2cccc(=O)o2)c1 | -0.172 | 2.41 (inactive) | 0.366 | 0.38 | 0.111 | 0.175 | -0.0345 | -0.579 | 0.683 | -0.664 | 0.0707 | -0.0477 | -0.0753 | -0.51 | 0.302 | 0.0278 | -0.376 | -0.198 | 0.143 | -0.0346 (inactive)
COC(=O)[C@@]1(Cc2ccc(F)cc2)[C@H]2c3cc(C(=O)N(C)C)n(Cc4ccccc4)c3C[C@H]2CN1C(=O)c1ccccc1 | 0.816 | 0.0843 (inactive) | 0.215 | 0.0431 | 0.183 | 2.05 | 0.495 | 0.78 | -0.643 | 1.04 | 1.38 | 0.789 | -0.109 | 0.91 | 0.787 | -0.525 | 0.906 | 0.0954 | 1.16 | 2.14 (inactive)
C=CCC(OC(C)=O)[C@@H]1[C@@H](N(Cc2ccc(-c3ccccc3)cc2)C(=O)Cc2ccc(OC)cc2)c2cc(OCCCO)ccc2N1C(=O)Cc1ccc2ccccc2c1 (stereo not given in full) | 0.0549 | 0.142 (inactive) | -0.0841 | -0.112 | 0.064 | 0.49 | -0.149 | -0.493 | -0.0169 | -1.7 | -0.142 | -0.442 | 0.151 | 0.389 | -0.0399 | -0.197 | 0.112 | 0.168 | 0.182 | -0.358 (inactive)
CCC[C@@H]1C[C@@]1(CCC)[C@@H](NC(=O)c1ccccc1)c1cccc(Cl)c1 | 0.941 | 0.432 (inactive) | 1.38 | 0.808 | 0.326 | 2.63 | 0.245 | 1.33 | 0.0667 | 0.954 | 1.52 | 1.17 | 0.535 | 0.596 | 0.219 | -0.331 | 0.349 | -0.544 | 1.11 | 0.841 (inactive)
O=C(OCc1ccccc1)C1=CCC2c3[nH]c4ccccc4c3C(=O)C1N2S(=O)(=O)c1ccccc1[N+](=O)[O-] (stereo not given) | 0.994 | 0.0421 (inactive) | 0.6 | 0.285 | 0.777 | 2.61 | 0.335 | 1.06 | -0.328 | 0.996 | 1.28 | 1.26 | -0.134 | 0.906 | 1.11 | 0.491 | -2.71 | 0.5 | 0.743 | 0.895 (inactive)
